# From the supplement of paper PMC11417369
# Over roughly 25,000 sequences, “ln(normalized median fluorescence intensity)” has its median near 6.7; the highest 2% begin near 10. What follows is part of a selection rich in the highest values, with near analogues and random picks from the rest.
# Test system: PfHDP1 homeodomain (GST-tagged)
# Test: gcPBM binding intensity (ln(normalized median fluorescence intensity)); higher = stronger DNA binding
# How it was run: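 Each value is the highest Masliner-normalised natural-log median intensity across replicate spots of either orientation of a probe. The probes were primer-extended double-stranded 36-bp intergenic genomic sequences on an Agilent 4 × 180k array, alongside negative controls, exposed for 1 h to GST-tagged P. falciparum DNA-binding domains expressed in E. coli. Bound protein was picked up with Alexa488 anti-GST antibody and scanned at 488 nm.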
row,Sequence,gcPBM binding intensity (ln)
1,TAATATATCTATAATACACACTATTCTAATCACATA [CACACA_site6731],6.49
2,TTATATTTTTTAATTACACACAATTTTTATAAATAT [CACACA_site4148],6.66
3,CCACTAATTATGTGCACACAAATTAAAGGTCTACAA [CACACA_site4259],11.4
4,TTATATGCTCAATGTTGTACATGTAGATATATATAT [XGTACX_site8211],9.77
5,TATGTGTGCAAAAACTGTACACATTAAAGGTATATA [XGTACX_site7627],10.3
6,TAAATATATATATAAGTGCATTATATATATATATAA,9.53
7,TTATTTACTTATTGCACACATATAAAATATATTTAT [CACACA_site3101],10.7
8,AATAAATACTAAATGGTGCAAAATTTTTTAACACTG,10
9,TTTATATTTAAAAGGATGCACTACAAATTCTAAATA,7.36
10,AATAAATGGAAAAGGTGTACACAAAAAAAAGGGAAA [XGTACX_site4956],7.54
11,ATTAAATTTCCTTGAGTGCACATTTTGTTAAAATAT,9.29
12,AATATATAGAAACACACACACAAAAAAAAAAAAAAA [CACACA_site1326],6.47
13,AAATAATTATTTATCACACATATGTATTTATATATA [CACACA_site4589],6.66
14,TAAATATAAACACAAACACACACATATATATATATA [CACACA_site7978],9.27
15,TATTTGTAAATCGATACACACATATATCTTAATATA [CACACA_site4273],6.28
16,CATTTTATTTTCTTTGTGCACAAAAATATTTTTTCT,10.8
17,TTTATGAAATGTTGCACACAAAAAACAACATGTTTT [CACACA_site1440],9.63
18,ATATATATGTGAAAATCACACATTGCTTATCTGTAA [CACACA_site6044],6.3
19,AATGTTAAACTATGATGTACGGTTAAAAATATAATT [XGTACX_site893],6.43
20,AAATTATAAAATAACTGTACCAATCCTTTTTTTTTA [XGTACX_site2229],5.84

row,Sequence,gcPBM binding intensity (ln)
1,GTAAAGGCTATATATGTGCACATTTTTTTTTTTTTT [GTGCAC_site9925],10.9
2,TTTCTATAATATATATGTACATATATAATATGTCGT [XGTACX_site3676],6.58
3,TGTAGTTTGTCCCATGCATGTTCCATTAAAATATAT [TGCATGCA_site854],7.57
4,CATATATATTTGTTCACACACACACTAATAAAAAAA [CACACA_site8787],6.85
5,ATAATATATATATATGCATGTACATATTTATCTTTA [TGCATGCA_site32],6.74
6,CTTATGTGCATACCTACACACTTACCTATATTTATA [CACACA_site7411],9.67
7,CACAAAAAGAAACACACACACATATATATTTATTAT [CACACA_site3646],6.73
8,TTATAAAAATAATATCGTACAAATGACATAGATGAA [XGTACX_site2570],6.6
9,ATTATGTATATAAATTAACACACATATGTGGTTAAT [CACACA_site9028],6.37
10,ATGTAAAACATAAAATGTACATATTATACAAACTAT [XGTACX_site5797],6.87
11,ACAAGATAATAGAGAAGTACTAATAAACATACACAA [XGTACX_site6617],6.9
12,TTTCTTCGAAATAGAACACTTGTGCAAAATAAGCAA [XGTACX_negctrl_site361],11.2
13,CATTTTGTTTTAAAGTGTACATTATGTAATATAAAA [XGTACX_site647],6.54
14,AAAATTAAACTCACACCACACACAAAAAAAAAAAAA [CACACA_site8131],6.32
15,TCATTAAATGTTTAGGTGCATACTTTAATTTTTAAT [GTGCAC_site9906],9.31
16,TAATACTTTTAATCTACACACGCTGAGACATGCTTT [CACACA_site1484],6.14
17,AAAATTAGGTATATATGTACATATATAAATATATAT [XGTACX_site3555],6.8
18,GTTTATGTTAAACCATGTACTTAATATTTTATTCTT [XGTACX_site3761],6.29
19,TTCTTTTTAATGTCGGTGCAACTCCATAAAAACAAA [GTGCAC_site9488],10.9
20,ATAATAAAATAAATCACACATAATATAATGTAATAT [CACACA_site6144],6.49

row,Sequence,gcPBM binding intensity (ln)
1,ATATTATTTTATGCTACACACATTTTCTCTTATAAA [CACACA_site943],7.25
2,AATTAAAAAGTTTTTAATGTTTTTAATTTTTTCCAC [XGTACX_negctrl_site423],5.99
3,CACATATATATGTGTGCATGTTGTATTATATATTTA [TGCATGCA_site632],8.72
4,CTATATAAAAAAATTGCACACATAAATATATACATA [CACACA_site8325],9.87
5,TCTTAAAATATATAGGTGCAAAAAAAAAAAAAAAAA,8.62
6,TTCAAAATAAAAAATTCACACACATATATATATATA [CACACA_site8653],9.22
7,ATATTAATAATATATACACACATAAGTATTGTATAT [CACACA_site4095],6.46
8,AAAAGAAGATAATACAGTACAGAATAATATAAAATA [XGTACX_site5962],6.51
9,AATGCTATCATTAATGCACACATTTAAAATTAATAT [CACACA_site3548],10
10,TACTTAATTATAAGGACATGCACAAAAGGAATTATT [TGCATGCA_site468],8.01
11,ATATATTTATTTTGTGCACACAACGCAAACCTTTTA [CACACA_site3508],11.3
12,GATATCCTTATATTTGCACACACACCCAATAAAATG [CACACA_site1028],9.87
13,GAAAAGCAGATAAATGTGCACATATATGTTTGTATA,10.8
14,TAATATTACATTTATTGTACTTTGTTTTTATTTTAT [XGTACX_site1605],6.27
15,TATTACACATATTATGTGCACATATATAATCAATAT,10.9
16,TATAATAATAATTATACATGCATGAATATTTATATG [TGCATGCA_site811],6.46
17,TAGGTACATAAATTGGTGCAAAGTGTACATATATAT,10.8
18,AATATAATATAATGCACACATAAAAAAAAAATCAAA [CACACA_site122],11
19,TTAAAAAAATTAATATGTACATATATTTATATATAT [XGTACX_site5317],6.54
